Broadly, the inhibition is the drop in the measured response relative to a control, in per cent.

SMILES strings stand for the structures. Values joined by “and” are separate entries in the source; they are usually repeats but may differ in a detail not shown here. Equal entries are not always repeated. Some compounds were tested as several samples or in several runs, with calls that do not always agree. Active and inactive are the calls of the source.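 The calls were made as follows, unless noted: active = inhibition at or above 50% relative to wild type and mutant plate controls; inactive = inhibition below 50%.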

The text below walks through data of PubChem BioAssay.

A short description of test [1]: inhibitors of TNFa-induced NFkB p65 translocation, primary screen, imaging, HUVEC, MLSMR starter and 10KST1 sets (AID 438;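 active = inhibition above 20% together with a positive visual image hit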;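 also: compound added about 3h40 before a 20 min TNFalpha stimulation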;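 as to inhibition: signal is the nuclear over cytoplasmic p65 intensity ratio per well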). The settings on record: HUVEC TNFa-induced p65 nuclear translocation; cell count: measured here: nuclei count (cytotoxicity indicator), at 2.08 µM; inhibition: at 2 µM, stronger effect = higher value, 0% TNFa-plus-vehicle, 100% no-TNFa wells.
The nature of test [2]: reduction of polyQ htt aggregates in cells – imaging, exon1htt(103Q)mCFP cells, high-content imaging, primary screen (AID 483;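 active = visual image review flags a hit and inhibition of aggregation exceeds 20%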;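 also: compound exposure lasted 3 days before fixation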;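 as to nuclei count: percent of the per-plate median nuclei count of sample wells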). The settings on record: exon1htt(103Q)mCFP cell line, aggregate imaging, at 2 µM; inhibition of aggregation: stronger effect = higher value; nuclei count: measured here: cell count, toxicity.
A short description of test [3]: endothelial E-selectin expression blockers – imaging, HUVEC, immunofluorescence, MLSMR starter and 10KST1 sets, primary screen (AID 487;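 active = visually confirmed hit in the image check and inhibition above 20%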;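 as to inhibition: signal is fraction of cell area covered by stained E-selectin grains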;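 as to nuclei count: 100% = median nuclei count of all wells on the same plate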). The settings on record: HUVEC TNFalpha-induced E-selectin immunofluorescence imaging, at 2 µM; inhibition: stronger effect = higher value; nuclei count: measured here: cell number, toxicity.
Test [4] can be described thus: Primary imaging screen for DUSP6 inhibitors that restore phospho-Erk in transfected HeLa cells, chemical complementation (AID 609;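 active = compounds giving at least 50% inhibition in the cell-based MKP-3 phosphatase rescue imaging test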;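 as to inhibition: phospho-Erk level distribution per well compared with pooled transfected vehicle control wells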). The settings on record: HeLa MKP-3 transfected, phospho-Erk imaging KS statistic, at 10 µM, cells stimulated with TPA for 15 min.
Test [5] concerns the target Dual specificity protein phosphatase 6 (Homo sapiens) (UniProt Q16828). The test is described as above. The settings on record: HeLa MKP-3 transfected, phospho-Erk imaging KS statistic; at 10 µM; stronger effect = higher value; cells stimulated with TPA for 15 min.
Test [6] has as its target Voltage-gated potassium channel subunit beta-2 (Rattus norvegicus) (UniProt P62483). The test is described as follows: inhibitors of rat Kvbeta2 reductase activity – biochemical, NADPH fluorescence, primary screen (AID 622;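 active = fluorescence slope higher than the sample average by over 3 SD, cut at about -0.22 in these data, passing the limit was not always enough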;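 also: slope of raw intensity against log time taken from 70 to 1610 s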). The settings on record: recombinant KvBeta, 4-cyanobenzaldehyde reduction, at 10 µM, stronger effect = higher value.
The target is the same in test [7]. Description: enhancers of rat Kvbeta2 NADPH turnover – biochemical, NADPH fluorescence, primary screen (AID 623;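 active = NADPH fluorescence slope more negative than the mean of all samples by about 3 SD, 99.7% confidence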;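 also: fluorescence intensity change per second fitted from 20 to 320 s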). The settings on record: Recombinant KvBeta, NADPH fluorescence decrease slope, 10 min; at 10 µM; stronger effect = lower value.
In test [8] the target is Alpha-2C adrenergic receptor (Homo sapiens) (UniProt P18825). The test is described as follows: compounds altering alpha2C-coupled GIRK flux – cell-based, HEK293 alpha2C/GIRK1/2, thallium flux, primary screen (AID 624;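 active = fluorescence slope after compound addition differing from the mean of all screened samples at 99.7% confidence, in either direction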;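 also: slope of fluorescence ratio to pre-addition baseline per second over 15 to 24 s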). The settings on record: thallium flux BTC fluorescence, at 10 µM, actives lie on both sides.
Chain of Alpha-2C adrenergic receptor (Homo sapiens) (P18825 whole entry, looked up): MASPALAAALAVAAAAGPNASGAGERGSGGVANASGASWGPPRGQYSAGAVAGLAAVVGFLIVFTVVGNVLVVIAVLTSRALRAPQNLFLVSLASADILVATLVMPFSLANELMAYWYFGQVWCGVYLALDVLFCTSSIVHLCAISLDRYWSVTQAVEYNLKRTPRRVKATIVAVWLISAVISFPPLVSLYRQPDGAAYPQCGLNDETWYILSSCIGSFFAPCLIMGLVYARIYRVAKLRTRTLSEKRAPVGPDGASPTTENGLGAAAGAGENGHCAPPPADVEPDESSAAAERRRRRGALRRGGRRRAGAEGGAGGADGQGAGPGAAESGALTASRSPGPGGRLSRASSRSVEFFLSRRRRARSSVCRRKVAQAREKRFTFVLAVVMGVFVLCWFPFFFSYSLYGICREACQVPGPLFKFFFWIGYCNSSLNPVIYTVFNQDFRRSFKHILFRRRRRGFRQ
Test [9] in a line: inhibitors of larval lipid processing in zebrafish, primary screen, whole organism, PED6 fluorescence, gall bladder and intestine (AID 686;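 active = a full or partial loss of lipid-probe fluorescence in the fish gall bladder, intestine or both, judged by eye; inactive = no fluorescence loss, or compound toxic to the fish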;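 also: larvae 5 to 7 days old with five fish per well; signal comes from phospholipase A2 cleavage of quenched PED6 carried via bile; overnight exposure to compound and PED6 before scoring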). The settings on record: Zebrafish larvae PED6 lipid processing, fluorescence scoring; screened at 20 µM (by protocol).
Test [10] can be described thus: loss of swimming-algae plug formation – whole organism, Chlamydomonas reinhardtii, WT vs cilia-less mutant, absorbance, 96-well, primary screen (AID 463189).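 Also: 0% = wild type cc124 cells in DMSO and 100% = ciliumless bld1 mutant cells.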 The settings on record: Chlamydomonas reinhardtii gravitaxis, OD600 absorbance, 2 days; at 10 µM; stronger effect = higher value.
Test [11] in a line: blockers of RIG-like receptor reporter activation – cell-based, Sendai virus stimulus, luciferase, 10K MLSCN set, TLR/RLR signaling modifier project, primary screen (AID 602276;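 active = inhibition at or above 50% at 10 µM; inactive = inhibition below 50%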;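 also: firefly luciferase from ISG56 promoter only with Renilla not read in this screen; 0% = Sendai virus plus DMSO and 100% = medium plus DMSO without virus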). The settings on record: HEK293 RL24 IRF3 luciferase reporter, at 10 µM, stronger effect = higher value.
Test [12] in a line: TLR3 IRF3 reporter activation blockers – cell-based, poly I:C stimulus, luciferase, 10K MLSCN set, primary screen (AID 602277;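 active = inhibition of the reporter signal at or above 50%; inactive = inhibition below 50%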). The settings on record: HEK293-TLR3 RL24 IRF3 luciferase reporter, at 10 µM, stronger effect = higher value. (In a reporter assay the amount or activity of a reporter protein is the signal.)
The target of test [13] is Muscarinic acetylcholine receptor M4 (Homo sapiens) (UniProt P08173). Description: M4-linked GIRK flux change, two-sided – cell-based, HEK293 M4/GIRK, thallium flux, BTC-AM, M4 allosteric agonist project, primary screen (AID 625;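 active = fluorescence slope after compound addition differing from the mean of all tested samples at 99.7% confidence, mostly higher but some lower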;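 also: thallium influx through GIRK channels coupled to M4 in HEK293 cells with BTC-AM dye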). The settings on record: at 10 µM, actives lie on both sides.
Chain of Muscarinic acetylcholine receptor M4 (Homo sapiens) (P08173 whole entry, looked up): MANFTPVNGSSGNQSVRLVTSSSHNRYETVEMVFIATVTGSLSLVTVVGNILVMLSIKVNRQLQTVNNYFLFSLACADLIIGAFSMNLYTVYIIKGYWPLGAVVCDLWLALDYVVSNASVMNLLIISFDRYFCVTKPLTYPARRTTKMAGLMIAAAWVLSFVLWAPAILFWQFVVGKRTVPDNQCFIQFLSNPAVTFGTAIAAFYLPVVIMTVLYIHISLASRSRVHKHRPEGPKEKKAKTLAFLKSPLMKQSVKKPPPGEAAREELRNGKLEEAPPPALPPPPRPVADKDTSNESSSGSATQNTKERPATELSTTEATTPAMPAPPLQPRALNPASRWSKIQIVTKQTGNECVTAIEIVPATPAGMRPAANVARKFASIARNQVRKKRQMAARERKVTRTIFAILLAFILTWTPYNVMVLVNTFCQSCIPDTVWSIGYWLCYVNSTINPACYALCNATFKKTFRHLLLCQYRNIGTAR
Setting [14] is: measured here: cell density z-score.
The mark [15] stands for this setting: measured here: nuclear c-Myc green intensity z-score.
[16] abbreviates: measured here: nuclear pErk red intensity z-score, stronger effect = higher value.

Chain of Dual specificity protein phosphatase 6 (Homo sapiens) (Q16828 whole entry, looked up): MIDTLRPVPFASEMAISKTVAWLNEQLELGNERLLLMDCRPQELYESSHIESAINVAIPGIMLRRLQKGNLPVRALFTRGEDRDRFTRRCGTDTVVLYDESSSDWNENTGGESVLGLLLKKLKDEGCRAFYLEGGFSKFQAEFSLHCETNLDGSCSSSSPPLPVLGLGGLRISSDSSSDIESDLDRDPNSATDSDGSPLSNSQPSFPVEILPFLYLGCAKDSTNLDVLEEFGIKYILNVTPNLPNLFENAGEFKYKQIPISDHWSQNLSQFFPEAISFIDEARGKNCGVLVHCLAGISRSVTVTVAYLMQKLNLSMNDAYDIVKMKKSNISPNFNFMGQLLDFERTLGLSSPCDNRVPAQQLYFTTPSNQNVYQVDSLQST
Chain of Voltage-gated potassium channel subunit beta-2 (Rattus norvegicus) (P62483 whole entry, looked up): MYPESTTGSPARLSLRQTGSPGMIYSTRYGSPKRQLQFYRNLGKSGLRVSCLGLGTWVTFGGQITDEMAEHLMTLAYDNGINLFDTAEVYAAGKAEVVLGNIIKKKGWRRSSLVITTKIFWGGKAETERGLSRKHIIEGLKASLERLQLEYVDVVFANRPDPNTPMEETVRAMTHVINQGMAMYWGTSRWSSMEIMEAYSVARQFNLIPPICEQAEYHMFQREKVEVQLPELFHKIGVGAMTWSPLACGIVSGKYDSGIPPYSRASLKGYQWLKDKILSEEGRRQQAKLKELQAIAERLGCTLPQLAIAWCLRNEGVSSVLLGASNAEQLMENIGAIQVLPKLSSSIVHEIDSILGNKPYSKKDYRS

For `CCOC(=O)CC(=O)CSc1[nH]c(=O)cc(C)c1C#N`, the cell count in [1] amounted to 653. Besides, the inhibition in [1] is -6% (inactive); in test [3], 28.4% (inactive); in test [5], 11% (inactive); in test [10], 6.76% (inactive); in [11], 3.57% (inactive); in test [12] it was 10% (inactive). For the same compound, in [2], the inhibition of aggregation was 5.4% (inactive). Further, the nuclei count in test [2] amounted to 96.3%; in test [3] it was 132%. Moreover, the z-score was -1.3 in test [4] (setting [14]), 0.221 in test [4] (setting [15]) and -0.165 in [4] (setting [16]). Besides, the fluorescence slope in test [6] is -0.403 (inactive). In addition, the NADPH fluorescence slope in test [7] was -6.7e-05 (inactive). Also, in [8], the slope was 0.0053 (inactive). Further, the outcome in test [9] was inactive.
Regarding `CN1CCN(CCCN2c3ccccc3Sc3ccc(C(F)(F)F)cc32)CC1`, in [1], the cell count is 613. For the same compound, the inhibition in test [1] is 4.1% (inactive); in test [3], -23.1% (inactive); in test [5], -5.24% (inactive); in [10], 35.7% (inactive) and 164% (active); in [11], 18.2% (inactive); in test [12] it was 40.2% (inactive). Besides, in test [2], the inhibition of aggregation is -9.7% (inactive). The nuclei count in test [2] came out at 101%; in test [3] it was 121%. Moreover, the values for the z-score in test [4] (setting [14]), in test [4] (setting [15]) and in test [4] (setting [16]) were 0.592, 0.844 and 1.24, respectively. In addition, in test [6], the fluorescence slope was -0.437 (inactive). Also, the NADPH fluorescence slope in [7] is -1.6e-05 (inactive). Moreover, the slope in test [8] was 0.00437 (inactive). The outcome in test [9] was inactive.
`CCC(C(=O)OCCN(CC)CC)c1ccccc1` (configuration not stated): in [1], the cell count came out at 572. Besides, the inhibition in test [1] is -11.1% (inactive); in [3], -56.9% (inactive); in [5], 19.2% (inactive); in [10], 21.8% (inactive); in test [11], 8.3% (inactive); in [12], 34.3% (inactive). In addition, the inhibition of aggregation in test [2] is -9.9% (inactive). The nuclei count came to 104% in [2] and 130% in test [3]. Also, the values for the z-score in test [4] (setting [14]), in test [4] (setting [15]) and in test [4] (setting [16]) were 1.14, 1.04 and 0.111, respectively. Further, in [6], the fluorescence slope was -0.459 (inactive). In addition, in [7], the NADPH fluorescence slope is -3.7e-05 (inactive). Besides, the slope in test [8] was 0.00422 (inactive). The compound was classed as inactive in [9].
Regarding `CCc1cc2c(=O)c(-c3nc4ccccc4[nH]3)coc2cc1OC(=O)N1CCOCC1`, the cell count in test [1] came out at 666. Also, the inhibition in test [1] was -4.8% (inactive); in test [3], -44.8% (inactive); in [5] it was -9.53% (inactive); in [10] it was -11.5% (inactive); in test [11], -4.36% (inactive); in test [12] it was -9.08% (inactive). Besides, in test [2], the inhibition of aggregation was -15.2% (inactive). Further, the results for the nuclei count in test [2] and in [3] were 126% and 149%, respectively. For the same compound, the z-score in [4] (setting [14]) was 0.051; in test [4] (setting [15]), 0.477; in test [4] (setting [16]), -0.475. Also, the fluorescence slope was -0.483 (inactive) in [6] and 0.00565 (inactive) in [13]. The NADPH fluorescence slope in test [7] was -3e-05 (inactive). For the same compound, the slope in test [8] was 0.00512 (inactive). In test [9], the call was inactive.
Regarding `Cc1ccc(-n2c(N)c(C(N)=O)sc2=S)cc1`, the cell count in [1] was 560. The inhibition in [1] is -7.1% (inactive); in [3], -12.7% (inactive); in [5], -1.98% (inactive); in test [10], 21.1% (inactive); in test [11], 2.77% (inactive); in test [12], 15.4% (inactive). Also, the inhibition of aggregation in test [2] was -1.4% (inactive). The results for the nuclei count in [2] and in test [3] were 104% and 146%, respectively. For the same compound, the z-score in [4] (setting [14]) was -0.361; in test [4] (setting [15]) it was -1.13; in [4] (setting [16]), 1.48. Also, the fluorescence slope in test [6] is -0.427 (inactive); in test [13], 0.00756 (inactive). Besides, the NADPH fluorescence slope in test [7] is -2.9e-05 (inactive). Further, the slope in [8] is 0.00443 (inactive). In test [9], the outcome was inactive.
